# Compound activity (PubChem BioAssay)
# Compounds with a hit are over-represented: about 2.7% of the library has one in this group of screens.
# FAS-TE inh: FAS thioesterase domain inhibitors, primary screen, biochemical, fluorescence intensity, uHTS; Fatty acid synthase (Homo sapiens), P49327; recombinant FAS-TE, OMFH fluorogenic substrate, fluorescence endpoint; inhibition, % at 15 µM; actives 0.67% (n = 360,000); AID 602261, 2012;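 active = compounds whose normalised, plate-corrected inhibition of enzyme fluorescence in the single-dose primary screen is 50% or more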;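 also: 0% = DMSO with enzyme and 100% = substrate without enzyme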
# KLK7 zymogen act: proKLK7 zymogen activators, primary screen, biochemical, fluorescence intensity. purified proKLK7, EDANS-DABCYL substrate fluorescence; 100% is mature enzyme control, 0% vehicle. actives 0.9% (n = 370,000). activation, % at 7 µM. Kallikrein-7 (Homo sapiens), P49862;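 active = activation above the mean of all tested compounds plus 3 SD, computed per campaign excluding outliers beyond control limits, cut at about 13% in these data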
# Neddyl block: inhibitors of cullin neddylation, primary screen, biochemical, TR-FRET, uHTS, NAE and Ubc12 | calls only at 25 µM | actives 0.58% (n = 360,000) | AID 651699, 2012; in the data active = inhibition above about 36%
# PfG6PD inh: PfG6PD enzyme inhibitors, primary screen, biochemical, fluorescence intensity, uHTS; actives 0.78% (n = 350,000); PfGluPho enzyme, NADPH resazurin-diaphorase fluorescence; inhibition, % at 20 µM; AID 504690, 2011; glucose-6-phosphate dehydrogenase-6-phosphogluconolactonase (Plasmodium falciparum 3D7);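 active = inhibition reaching at least a set limit at 20 µM in the primary screen, cut at about 59% in these data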;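 also: 0% = DMSO wells with substrate and 100% = DMSO wells lacking glucose-6-phosphate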
# FAS-TE inh conf: FAS thioesterase domain inhibitors, confirmation, biochemical, fluorescence intensity, single concentration. shares compounds with FAS-TE inh. recombinant FAS-TE, OMFH fluorogenic substrate. inhibition, % at 15 µM. actives 45% (n = 2,300). AID 624325, 2012;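 active = compounds inhibiting the enzyme by at least 50% at 15 µM in any one of the replicates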;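 also: 0% = enzyme with DMSO only and 100% = wells lacking enzyme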
# * hit, by the source's call; i = inactive; x = no result given; + = active, no number.
SMILES,FAS-TE inh,KLK7 zymogen act,Neddyl block,PfG6PD inh,FAS-TE inh conf
Cn1c(SCC(=O)N2c3ccccc3CCc3ccccc32)nnc1-c1cc2ccccc2cc1O,67*,-5,i,-4,9
O=C(Cn1cnc([N+](=O)[O-])n1)N/N=C/c1ccccc1O,18,0,i,-40,x
Cc1ccc(N2C(=O)N3[C@H](c4ccc(Cl)cc4)[C@@H]4C(=O)N(C5CCCCC5)C(=O)[C@@H]4[C@]3(Cc3ccccc3)C2=O)cc1,93*,0,i,0,37
Cc1cc(=O)oc2c3c(cc(OCC(=O)NCc4ccco4)c12)OC(C)(C)CC3,8,12,x,12,x
O=C(CCCN1C(=O)/C(=C/c2ccccc2Cl)SC1=S)NNC(=O)c1ccccc1,37,0,i,-7,x
Cc1cc(C)c2c3c(sc2n1)C(c1cccc(F)c1)C(C#N)=C(N)O3 (stereo not given),29,-5,+,26,x
O=C(COc1ccc2c(-c3ccccc3)cc(=O)oc2c1)N[C@@H](Cc1c[nH]c2ccc(O)cc12)C(=O)O,74*,1,i,-35,70*
CCOc1ccc(-c2ccc(NS(=O)(=O)c3cc([N+](=O)[O-])c(C)c([N+](=O)[O-])c3)cc2)nn1,84*,0,i,-14,83*
O=C(Cn1cnc([N+](=O)[O-])n1)N/N=C/c1cc(Cl)ccc1O,79*,0,i,-6,88*
Cc1noc(C)c1C(=O)N1CCC2(CC1)Oc1ccc(F)cc1C(=O)C21CC(c2ccc(Cl)cc2)=NO1 (stereo not given),94*,1,i,-8,22
CC(=O)C(N=Nc1ccccc1)(Sc1nnc(-c2ccccc2)n1-c1ccccc1)C(=O)Nc1ccccc1 (stereo not given),79*,-2,i,-3,17
COc1ccc(/C=C2\SC(=O)N(CCNC(=O)C3CCN(S(=O)(=O)c4cccs4)CC3)C2=O)cc1,54*,0,i,-5,16
COc1cccc(-c2cnc3c(NC=O)cc(-c4ccc(S(C)(=O)=O)cc4)cn23)c1,55*,-3,i,x,56*
Cc1ccc(S(=O)(=O)NN2C(=O)c3ccccc3NC2c2ccccc2F)cc1 (stereo not given),4,3,x,-10,x
Cn1cc(C(=O)N/N=C/C2=C(N3CCOCC3)C(=C\c3ccccc3)/CC2)ccc1=O,-4,-1,i,2,x
CCN(CC)C(=O)CC[C@@H]1CC[C@]2(CCCN(Cc3nccs3)C2)O1,x,0,x,x,x
C=CCNC(=O)CSc1nc2c(c(=O)[nH]1)CCCC2,x,0,x,x,x
COc1ccc(CN2C[C@]3(C=C4CCCCC4n4c(=O)n(-c5ccccc5)c(=O)n43)N=C2NC(=O)c2ccccc2)c(OC)c1 (stereo not given in full),x,0,x,x,x
O=C(CCC(=O)Nc1ccc(Br)cc1)N/N=C/c1cc([N+](=O)[O-])ccc1O,56*,0,i,-18,64*
O=C1CCCN1CCCNc1nc2c(S(=O)(=O)c3ccc(Br)cc3)nnn2c2ccccc12,57*,0,i,6,29
COc1ccc(N2CCCN(CC(=O)Nc3ccc(Cl)c(Cl)c3)CC2)cc1,x,0,x,x,x
O=S1(=O)N[C@H](Cc2ccccc2)COc2cc(N3CCN(Cc4ccccc4F)CC3)ccc21,0,0,i,x,x
O=C(NC(NC(=S)Nc1c(Cl)cccc1Cl)C(Cl)(Cl)Cl)c1cccc([N+](=O)[O-])c1 (stereo not given),55*,0,i,-7,7
CCS(=O)(=O)c1ccc(-c2csc(-c3ccccc3)n2)c(Cl)c1Cl,84*,1,i,15,71*
CCC(NC(=O)c1ccc2c(ccn2Cc2cccc(-c3ccc(C(=O)O)cc3)c2)c1)c1ccccc1 (stereo not given),x,0,x,x,x
O=C(COC(=O)c1cc(F)c(F)cc1Cl)NC1CCCCCC1,56*,0,i,-2,68*
C[C@H](O)[C@@H]1C(=O)N2CCc3c([nH]c4ccccc34)[C@@H]2C[C@@H]1N(C)C(=O)OCc1ccccc1,x,12,x,x,x
